Arbovirus inh: antivirals against arbovirus infection, primary screen, cell-based, full library, 10K replicate subset. arbovirus infection cell-based antiviral screen. inhibition, % at 10 µM. hit rate 0.37% among 200,000. AID 1251, 2008; in the data active means inhibition above about 30%
Wee1 stabilizer: Wee1 degradation inhibitors, primary screen, cell-based, HeLa, Wee1K328M-luciferase, luminescence. Wee1-like protein kinase (Homo sapiens), P30291. HeLa Luc-Wee1K328M stability; 100% = proteasome inhibitor MG132 effect. reporter increase, % at 5 µM. hit rate 1.2% among 220,000. AID 1321, 2008;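 active means activation above the mean of all tested compounds plus 3 SD, set per screening run, cut at about 8.8% in these data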;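 further: cells exposed to compound for 20 h before luminescence read; 0% = DMSO alone and 100% = MG132 at 30 µM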
Target sequence (P30291 whole entry K328M): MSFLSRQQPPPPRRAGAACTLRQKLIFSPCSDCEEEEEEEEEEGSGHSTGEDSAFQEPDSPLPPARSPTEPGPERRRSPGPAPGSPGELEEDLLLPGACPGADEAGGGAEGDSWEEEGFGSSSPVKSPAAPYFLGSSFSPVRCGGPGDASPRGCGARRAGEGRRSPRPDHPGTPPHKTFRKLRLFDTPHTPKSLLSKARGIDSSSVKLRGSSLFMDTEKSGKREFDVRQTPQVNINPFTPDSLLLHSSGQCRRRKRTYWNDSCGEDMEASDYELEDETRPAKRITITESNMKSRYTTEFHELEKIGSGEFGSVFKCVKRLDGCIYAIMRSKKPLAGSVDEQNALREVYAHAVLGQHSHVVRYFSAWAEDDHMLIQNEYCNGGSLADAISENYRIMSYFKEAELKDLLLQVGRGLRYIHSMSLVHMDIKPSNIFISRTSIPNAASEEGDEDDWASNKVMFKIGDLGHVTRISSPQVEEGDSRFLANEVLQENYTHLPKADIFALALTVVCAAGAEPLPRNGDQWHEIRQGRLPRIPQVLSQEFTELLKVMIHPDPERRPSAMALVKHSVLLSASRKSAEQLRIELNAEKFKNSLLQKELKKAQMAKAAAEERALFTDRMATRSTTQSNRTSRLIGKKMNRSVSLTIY
Hsp70 act: Hsp70 transcriptional activators, primary screen, cell-based, HeLa, Hsp70 promoter luciferase, luminescence, 10 µM. HeLa Hsp70 promoter luciferase reporter; scaled: vehicle 0, proteasome-inhibitor control 100%. activation, % at 10 µM. hit rate 0.04% among 200,000. AID 1203, 2008;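 active means activation above the mean across all tested compounds plus 3 SD, cutoff set per campaign, cut at about 5.5% in these data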;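 further: 100% = MG132 at 30 µM as the positive control and 0% = DMSO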
HMGR II inh: inhibitors of E. faecalis class II HMGR, primary screen, biochemical, Enterococcus faecalis; hit rate 0.41% among 190,000; HMG-CoA reductase (Enterococcus faecalis, mvaE); AID 1066, 2008; inhibition, % at 10 µM; purified E. faecalis HMGR, NADPH absorbance 340 nm kinetic;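 active means inhibition above a set limit, the median over all tested compounds plus 3 SD, cut at about 9.5% in these data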;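 further: enzyme runs in reverse so mevalonate oxidation gives rising NADPH absorbance; 0% = complete reaction with DMSO and 100% = background rate lacking mevalonate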
PKD1 kinase inh: inhibitors of human PKD1 kinase, biochemical, fluorescence polarization; Serine/threonine-protein kinase D1 (Homo sapiens), Q15139; PKD1 kinase fluorescence polarization assay; inhibition, % (no concentration beside the values); hit rate 0.056% among 200,000; in the data active means inhibition above about 50%
The depositor's hits bear a star; · = no result shown. Shown are actives, neighbours in structure and some others; about 2% of the full set was active somewhere.

SMILES | Arbovirus inh | Wee1 stabilizer | Hsp70 act | HMGR II inh | PKD1 kinase inh
COc1cc(CNc2ccc(CNc3ncn[nH]3)cc2)ccc1OCc1ccccc1 | -18.9 | 10.1* | 0.1 | -1.0 | 6.6
CN(C)/C=N/c1ncc(-c2ncc(C(F)(F)F)cc2Cl)cn1 | -5.5 | -2.6 | 0.0 | -4.5 | -8.1
CCN(CC(=O)Nc1ccccc1OC)CC(=O)Nc1sccc1C#N | -0.7 | 0.1 | -0.3 | 6.0 | -2.3
O=C(Cc1sc(Nc2ccccc2)nc1-c1ccccc1)NCc1ccccn1 | 2.0 | 9.1* | 0.5 | -3.4 | 2.0
O=c1[nH]cc(N(CCO)CCO)c(=O)[nH]1 | · | 9.5* | · | · | ·
COCCCNC(=O)CN1C(=O)/C(=C/c2ccccc2)Sc2ccccc21 | · | 3.2 | · | · | ·
CCOc1ccccc1Cn1c(=O)sc2ccccc21 | 2.5 | -4.5 | -0.3 | -0.1 | -1.6
CC(NC(=O)c1sc2cc([N+](=O)[O-])ccc2c1Cl)C(C)(C)C (configuration not stated) | 5.3 | 9.0* | -0.2 | -1.5 | -2.5
COc1ccc2cc(-c3cc(C(=O)O)c4ccccc4n3)ccc2c1 | 34.2* | 1.5 | -0.4 | -6.0 | -1.8
COc1cccc(CN(C)CC(=O)Nc2cc3oc4ccccc4c3cc2OC)c1 | -8.7 | 9.9* | -0.2 | -6.0 | 3.7
COc1ccc(-c2cc(C(=O)Nc3ccccc3SC)no2)cc1 | 0.4 | -1.7 | -0.2 | -5.9 | -13.6
CS(=O)(=O)N(CC(=O)Nc1ccccc1Cl)c1ccc(Cl)cc1 | 5.5 | 0.3 | 0.2 | 2.0 | -2.1
Cc1ccc(NC(=O)COC(=O)CN2C(=O)C3CCCCC3C2=O)cc1S(=O)(=O)N1CCOCC1 (configuration not stated) | -6.1 | -1.4 | -0.2 | -3.3 | -0.1
CC(C)n1c(NCc2ccc(N(C)C)cc2)nc2ccccc21 | 7.8 | 3.0 | 0.1 | -12.4 | -3.2
CN(Cc1cccs1)C(=O)/C=C/c1ccccc1[N+](=O)[O-] | 1.0 | -1.8 | -0.2 | -3.2 | -5.7
COc1ccc(OC)c(NC(=O)NNC(=O)CCCOc2ccc(Cl)cc2C)c1 | 0.5 | -2.0 | -0.4 | 15.8* | -2.1
COc1c(OC(C)=O)ccc(/C=N\NC(=O)c2ccc(Br)cc2)c1[N+](=O)[O-] | -1.1 | -1.2 | -0.4 | 2.1 | 2.8
O=C1CC(N2CCC(Cc3ccccc3)CC2)C(=O)N1CCc1ccccc1 (configuration not stated) | 30.4* | 3.1 | -0.1 | -3.4 | 2.4
Cc1ccc(NC2c3ncccc3C(=O)N2C2CCCCC2)cc1 (configuration not stated) | 11.2 | -0.3 | -0.3 | -1.4 | 7.3
Cc1ccc2c(c1)C(=C(C#N)C#N)C(=O)N2CCN1CCCCC1 | · | -4.1 | · | · | ·
CCCCCCc1cc2cc(C(=O)Nc3ccc(OC)cc3)c(=O)oc2cc1O | 46.8* | -0.5 | -0.1 | -6.9 | -5.1
Cc1cc(NC(=S)Nc2cccc3ccccc23)n[nH]1 | 5.8 | 1.3 | 0.9 | 1.3 | -6.8
Cc1onc(-c2ccccc2)c1C(=O)N1CCN(c2ncccn2)CC1 | 2.0 | -4.9 | -0.1 | -2.6 | -3.7
Cc1ccc2c(c1)c1c(n2CC(O)Cn2c(C)nc3ccccc32)/C(=N\O)CCC1 (configuration not stated) | -33.3 | -1.0 | -0.1 | -1.3 | 4.7
CCOc1ccc(N2C(=O)Nc3ccccc3C2(O)C(=O)NCc2ccc(C)cc2)cc1 (configuration not stated) | -3.2 | 11.6* | -0.4 | -2.4 | 5.3
SMILES | Arbovirus inh | Wee1 stabilizer | Hsp70 act | HMGR II inh | PKD1 kinase inh
CSc1ccccc1C(=O)NCc1ccc(F)cc1 | -2.7 | -2.0 | -0.5 | -3.9 | 73.7*
N/C(=N\OC(=O)CN1C(=O)c2ccccc2C1=O)c1ccc(Br)cc1 | -3.3 | 0.1 | -0.3 | 13.4* | 5.0
COc1cc(C2C3=C(CC(C)(C)CC3=O)OC3=C2C(=O)CC(C)(C)C3)cc([N+](=O)[O-])c1O | 11.4 | -1.7 | -0.2 | -3.3 | -2.4
COC(=O)c1ccccc1NC(=O)CSc1nnc(C(C)NC(=O)c2ccc(Cl)cc2Cl)n1C (configuration not stated) | 5.2 | -2.7 | -0.2 | -6.5 | -2.8
CCC(Br)C(=O)Nc1ccc(OC)cc1 (configuration not stated) | 3.8 | -0.8 | -0.1 | -3.7 | -3.6
CC(C)C(=O)NC(NC(=S)Nc1cccc2cccnc12)C(Cl)(Cl)Cl (configuration not stated) | -0.4 | 0.7 | -0.4 | · | 48.4
CCOc1ccccc1NC(=O)c1ccc(S(=O)(=O)N2CCOCC2)cc1 | -3.5 | 10.6* | -0.1 | -5.6 | -6.2
Cc1ccc(NC(=O)CSc2nnc(Cc3ccccc3)o2)cc1 | 3.7 | 10.7* | 0.3 | -1.4 | -6.7
C/C(=N\NC(=O)CSCc1ccccc1Cl)c1cc(O)ccc1O | -9.9 | -1.3 | -0.3 | 2.7 | -9.0
O=C(Nc1nc(-c2ccccc2)cs1)C1COc2ccccc2O1 (configuration not stated) | 8.6 | 3.2 | 1.0 | 0.7 | -3.0
CCCCN(CC)C(=O)CSc1nc2c(sc(=S)n2-c2ccc(OCC)cc2)c(=O)[nH]1 | 46.8* | -0.6 | -0.2 | 3.2 | -9.6
Cc1nnc(SC/C=C/c2ccccc2)n(N)c1=O | 10.2 | 0.6 | 0.1 | 9.8* | -3.3
Cc1cccc(C(=O)O/N=C2/CC3CCC2(C)C3(C)C)c1 (configuration not stated) | -1.4 | 4.5 | 0.1 | 11.1* | -6.4
Cc1ccc2cc3c(N)c4c(C)ccc(C)c4nc3nc2c1 | 3.4 | -0.8 | 0.0 | -10.1 | 3.5
COc1ccc(N2CCN(c3oc(COc4ccccc4Cl)nc3C#N)CC2)cc1 | -3.5 | 9.6* | -0.2 | -0.9 | -7.0
COCC(=O)n1nc(-c2ccccc2)nc1NCc1cccs1 | -3.4 | 13.6* | 0.0 | -6.3 | -1.3
COc1ccc(/C=C/C(=O)c2ccc(NC3=NCCCS3)cc2)cc1OC | -38.6 | -0.6 | 0.0 | 10.4* | -2.8
C#CC(C)(CC)NC(=O)Cn1nnc(-c2cccc(C(F)(F)F)c2)n1 (configuration not stated) | -4.5 | 4.5 | 0.7 | -0.5 | -4.5
Cn1cc([N+](=O)[O-])c(C(=O)NCc2cc3cc(Cl)ccc3[nH]2)n1 | 34.9* | 0.2 | -0.2 | -5.1 | 1.9
CSc1ccccc1NC(=O)c1cc(-c2cccs2)on1 | -8.5 | 9.4* | 0.5 | -2.9 | -10.5
Cc1[nH]nc(Nc2ccc(Br)cc2)c1[N+](=O)[O-] | · | 9.2* | · | · | ·
CC(C)(C)C(=O)NC1=NN(c2c(Cl)cc(Cl)cc2Cl)C(=O)C1 | -5.0 | -3.0 | 0.5 | -3.2 | -0.9
O=C(CS(=O)(=O)Cc1ccccc1)NCc1ccco1 | 12.9 | -0.5 | -0.3 | 9.8* | -2.5
O=C(COC(=O)c1cccnc1Cl)Nc1ccc2c(c1)OCCO2 | 2.2 | 0.3 | -0.1 | 1.6 | -4.3
O=C(NCCOc1ccccc1Cl)C(=O)c1c[nH]c2ccccc12 | 3.4 | -3.4 | -0.1 | 16.7* | -3.0
Cc1cccc(NC(=O)CN2CCSc3ccccc32)c1 | 5.0 | -2.9 | -0.1 | 13.3* | 1.7
O=C(COC(=O)C1CC1)NC(=O)NCc1ccccc1 | 2.6 | 2.0 | 0.5 | -6.5 | -2.1
